# Bioassay records (PubChem BioAssay)
# Not all results are given here.
# aSyn 5UTR act: Activators working through SNCA 5'UTR binding (MLPCN); activity score, % (tested at 7.5 µM), hits read low; alpha-synuclein 5'UTR reporter, activators screen; hit rate 7.1% among 300,000; in the data active = activity score below about -60%
# * marks the source's active call; other numbers are inactive results.
SMILES,aSyn 5UTR act
O=C(NC1CCCCC1)C(=O)c1c[nH]c2ccccc12,-115.3*
COc1ccc(-n2cc(-c3ccc(Br)cc3)[nH]c2=S)cc1,-137.6*
Cc1cc(C)cc(NC(=O)c2sc3nc(C)cc(C)c3c2N)c1,-136.1*
Cc1ccc(-n2c(C)c(C)c3c(NCCO)ncnc32)cc1,-106.6*
O=C(CCSc1ccccc1)N1CCCC1,-80.2*
COc1ccccc1OCC(=O)Nc1cccc(-c2nnc(-c3ccco3)o2)c1,-87.5*
CCCc1ccc(OC(=O)c2ccc(O)cc2Cl)cc1,-62.6*
COC(=O)c1c(NC(=O)c2ccc([N+](=O)[O-])o2)sc2c1CCN(C(C)C)C2,104.9
c1ccc(-c2csc(Nc3cccnc3)n2)nc1,-218.0*
Cc1ccccc1OCC(=O)O/N=C(\N)c1ccncc1,-102.7*
COc1ccc(/C=N/Nc2cc(C)nc3ccc(OC)cc23)c(OC)c1,116.6
Cn1ccsc1=NC(=O)c1ccc(S(C)(=O)=O)cc1,-61.7*
Cc1cc(C)nc(NC(=O)c2c(F)c(F)c(F)c(C(=O)Nc3cc(C)cc(C)n3)c2F)c1,-69.7*
CC1CCCCN1Cc1c(O)ccc2c(=O)c(-c3ccc(Cl)cc3)coc12 (configuration not stated),-68.3*
Cc1cc(O)ccc1N/C=C/c1onc(C)c1[N+](=O)[O-],-109.6*
Cc1cc(NC(=O)c2ccccc2)c(Cl)cc1N,64.0
CNS(=O)(=O)c1cc2c3c(cccc3c1)C(=O)NC2=O,71.1
N#C/C(=C\c1ccc(N2CCOCC2)o1)C(=O)Nc1ccc(O)cc1,-101.1*
Cc1ccc(C(=O)Nc2ccc(N3CCN(C)CC3)cc2)cc1,-88.2*
O=C(Nc1ccc(CN2CCOCC2)cc1)c1cc2ccccn2n1,71.7
Cc1nc(N)sc1-c1csc(N(C)c2ccc(O)cc2)n1,-127.1*
CCOC(=O)c1cc(-c2ccccc2)nn1Cc1cc(CC)no1,-100.2*
COc1ccc(C(=O)/C=C/Nc2ccc([N+](=O)[O-])cc2)cc1,-106.4*
CSc1ccccc1OCc1cc(C(=O)N2CCN(C3CCCC3)C(=O)C2)no1,-112.4*
Cn1c(SCc2ccccc2F)nnc1-c1cnccn1,-186.6*
SMILES,aSyn 5UTR act
Cc1ccc(C(=O)OCC(=O)c2ccccc2)cc1,-85.2*
Cc1nc(SCCC(=O)O)c2cc(-c3ccccc3)sc2n1,67.1
CCc1nnc(NC(=O)c2ccc(-c3ccccc3Cl)o2)s1,-160.5*
Cc1cccc(N=CC=C2OC(C)(C)C(C)(C)O2)c1,-81.3*
Cc1nc2ccccc2cc1OCc1ccc(Cl)cc1,-72.1*
CCc1nc(SCc2ccc(OC)cc2)n[nH]1,-82.2*
Cn1ccnc1SCC(=O)Nc1ccc2nc(SCC(=O)NC3CC3)sc2c1,-152.3*
COc1ccccc1/C=C/C(=O)Nc1cccnc1Cl,-132.5*
O=c1oc(-c2ccc(Br)cc2)nc2ccccc12,-130.0*
CC(/C=C/c1ccccc1F)=N\NC(=O)c1cccc(F)c1,-139.4*
COc1cc(SC)ccc1C(=O)Nc1ccc(C)cc1,-141.6*
O=[N+]([O-])c1cc(Br)cc(C=Nc2ccc3c(c2)OCO3)c1O,-89.0*
Cc1nc(NC(=O)CN2CCOCC2)sc1-c1ccccc1,-74.2*
O=C(Nc1ccc(F)cc1)Nc1ccc2c(c1)CCC2,-119.8*
COc1cc(/C=C(\C#N)c2nc3ccccc3[nH]2)ccc1Oc1ccc([N+](=O)[O-])cn1,-104.2*
Cc1ccc2nsnc2c1S(=O)(=O)N(CCO)Cc1cc2cc3c(cc2[nH]c1=O)OCCO3,-90.0*
Cc1ccc(Nc2nc(CSc3nnc(-c4ccccc4)n3C)cs2)cc1,-67.9*
Clc1ccc2oc(-c3ccccn3)nc2c1,-147.4*
CSc1nc(N)nc(SCC(=O)c2ccccc2)c1C#N,-76.0*
O=C(c1ccco1)N1CCN(c2ccc(Cl)c(Cl)c2)CC1,-121.4*
COc1ccc2c(c1)C1=NN(/C(C)=C/C(C)=O)C(c3cccc(F)c3)C1CC2 (configuration not stated),-63.8*
Cc1ccc(-c2nc3ccc(NS(=O)(=O)c4ccccc4)cc3[nH]2)o1,-173.6*
O=C(Nc1ccc(N2CCOCC2)cc1)c1cn2ccccc2n1,65.5
COc1ccc(Oc2ccc(-c3ccn[nH]3)cc2)cc1,-76.2*
C/C(=C\C(=O)c1ccc(Cl)cc1)Nc1ccc(Br)cc1,-131.0*
SMILES,aSyn 5UTR act
O=C(NC(=S)Nc1ccc2c(c1)OCCO2)c1ccccc1F,-154.5*
COCC(C)NC(=O)c1noc2c1CCc1cc(OC)ccc1-2 (configuration not stated),-132.7*
S=C(NCc1ccccn1)Nc1ccc(Br)cc1Cl,-143.2*
CCc1ccc2c(c1)C1(NN=C(c3cccc4ccccc34)S1)C(=O)N2 (configuration not stated),76.3
CN(C)c1ccc(N/C=C/C(=O)c2ccc(F)cc2)cc1,-120.0*
CCCn1nc2cc(C(=O)NCCc3cccs3)ccc2c1OCC,-76.1*
COC(=O)N/N=C/c1cccc(OCCSc2ccc(Cl)cc2)c1,-82.2*
CSc1cccc(NC(=O)c2cnccn2)c1,-68.5*
COc1ccccc1C(=O)N1CCN(c2cccc(Cl)c2)CC1,64.4
Oc1cccc(/C=N/Nc2ncnc3c2ncn3Cc2ccccc2)c1,-76.9*
O=C1C(Nc2ccccc2)=C2CCCC=C2N1c1ccccc1,-163.2*
Clc1ccc(-c2nnc(-c3ccccc3)c(N3CCSCC3)n2)cc1,-62.4*
CCCCCCCCOC(=O)c1c(CSC(=N)N)n(C)c2cc(Br)c(OC(C)=O)cc12,41.4
COc1ccccc1C(=O)Nc1ccc(N2CCCCC2)cc1,-65.9*
O=C(Nc1ccc(F)cc1)Nc1ccccc1F,-179.6*
Cc1ccnc(SCc2nc3ccccc3s2)n1,-181.5*
COc1cc(SC)ccc1C(=O)Nc1ccc2c(c1)OCO2,-68.5*
O=C(Nc1ccc2c(c1)OCO2)Nc1ccc2c(c1)OCO2,-129.3*
CCCC(=O)Nc1nnc(/C=C/c2ccccc2)s1,-99.0*
CC(=O)/C=C/c1ccccc1Oc1c(F)c(F)nc(F)c1F,-93.7*
CCOC(=O)c1cn(CC)c2c(ccc3ccccc32)c1=O,-89.7*
O=C(CSc1nnc(-c2ccccc2F)o1)N1CCCC1,-76.2*
Cc1cccc(/C=C2\Oc3cc(OS(C)(=O)=O)ccc3C2=O)c1,-63.8*
Oc1ccc(F)cc1-c1cc(-c2ccc3c(c2)OCCO3)n[nH]1,-151.5*
COc1cccc(NC(=O)CN(C)C(=O)CNC(=O)c2ccc(Oc3ccccc3)cc2)c1,-123.6*
SMILES,aSyn 5UTR act
c1cnc2c(OCc3nc4ccccc4[nH]3)cccc2c1,-293.0*
OC1c2cc(Br)ccc2N=C2CCCN21 (configuration not stated),-87.6*
COc1ccc(C2=NN(CN3C(=O)C(=O)c4ccccc43)C(c3ccc(Br)cc3)C2)cc1 (configuration not stated),-114.5*
Cc1nc2c(s1)sc1ccccc12,-76.1*
CCCN(C(=O)c1cccs1)c1nnc(-c2ccncc2)s1,-99.8*
COc1ccc(NS(=O)(=O)c2cccc(C(=O)N/N=C/c3cn(-c4ccccc4)nc3-c3ccc(OC)cc3)c2)cc1,-85.1*
Nc1ccc(-c2nc3ccc(-c4nc5ccccc5o4)cc3[nH]2)cc1,-215.2*
Cc1cc(C(=O)OCc2nc3ccccc3s2)c(C)o1,-125.9*
CCOC(=O)c1cccnc1SCC(=O)Nc1ccc(C)cc1,-64.3*
CCOc1ccc2nc(-c3cc(NC(C)=O)ccc3O)sc2c1,-161.3*
Cc1cccc(NC(=O)Nc2ccc3c(c2)N(C)C(=O)CS3)n1,-83.2*
Cc1nc(-c2ccc(NC(=O)C3CC3)cc2)cs1,-160.5*
COc1ccc2nc(NC(=S)N(C)C)sc2c1,-80.6*
Cn1cccc1/C=C1\SC(=Nc2cccc(O)c2)NC1=O,-240.8*
Cc1ccn2cc(C(=O)Nc3ccccc3N3CCOCC3)nc2c1,-89.9*
